In ChEMBL document CHEMBL1961873, “Compounds: GSK PKIS; Assays: Nanosyn kinase panel” (2012):

Legend:
[1] = molecular target: Sphingosine kinase 1 (Homo sapiens) (UniProt Q9NYA1); conditions: at 1 µM;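 also: mean SPHK1 inhibition value reported from the GSK PKIS kinase panel screen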
[2] = molecular target: T1, Sphingosine kinase 2 (Homo sapiens) (UniProt Q9NRA0); conditions: at 0.1 µM
T1 sequence (whole entry): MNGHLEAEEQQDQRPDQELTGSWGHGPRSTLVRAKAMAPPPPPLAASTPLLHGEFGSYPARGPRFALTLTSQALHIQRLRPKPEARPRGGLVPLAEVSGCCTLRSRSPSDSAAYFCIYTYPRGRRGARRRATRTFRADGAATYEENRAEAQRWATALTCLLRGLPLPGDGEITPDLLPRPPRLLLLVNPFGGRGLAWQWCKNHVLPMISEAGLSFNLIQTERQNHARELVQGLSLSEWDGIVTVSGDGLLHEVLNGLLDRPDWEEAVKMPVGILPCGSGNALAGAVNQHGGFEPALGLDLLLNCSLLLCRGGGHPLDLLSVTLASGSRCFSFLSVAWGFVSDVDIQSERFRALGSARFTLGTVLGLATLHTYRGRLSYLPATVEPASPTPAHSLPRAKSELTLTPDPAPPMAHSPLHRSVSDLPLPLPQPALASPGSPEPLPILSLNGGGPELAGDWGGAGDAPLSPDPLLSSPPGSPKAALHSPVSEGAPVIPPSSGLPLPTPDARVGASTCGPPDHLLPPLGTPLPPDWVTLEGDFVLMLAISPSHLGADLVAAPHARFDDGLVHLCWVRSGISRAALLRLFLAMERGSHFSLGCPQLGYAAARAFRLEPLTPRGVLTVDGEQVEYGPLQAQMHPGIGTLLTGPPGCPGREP

[3] = molecular target: T1, Sphingosine kinase 2 (Homo sapiens); conditions: at 1 µM
[4] = molecular target: Casein kinase II subunit alpha (Homo sapiens) (UniProt P68400); conditions: at 0.1 µM
Casein kinase II subunit alpha (Homo sapiens), sequence (P68400 whole entry, looked up): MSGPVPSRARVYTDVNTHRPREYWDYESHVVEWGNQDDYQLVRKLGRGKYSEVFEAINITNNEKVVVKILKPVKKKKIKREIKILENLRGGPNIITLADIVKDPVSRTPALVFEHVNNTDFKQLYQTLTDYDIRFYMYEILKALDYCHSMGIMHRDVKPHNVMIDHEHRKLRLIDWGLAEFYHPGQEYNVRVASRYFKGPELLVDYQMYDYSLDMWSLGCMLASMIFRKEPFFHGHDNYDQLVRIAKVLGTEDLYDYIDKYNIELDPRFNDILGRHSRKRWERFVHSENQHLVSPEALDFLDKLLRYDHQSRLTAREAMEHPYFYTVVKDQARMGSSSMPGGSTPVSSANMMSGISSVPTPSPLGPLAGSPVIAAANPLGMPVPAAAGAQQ

[5] = molecular target: Casein kinase II subunit alpha (Homo sapiens) (UniProt P68400); conditions: at 1 µM
[6] = molecular target: T2, Inhibitor of nuclear factor kappa-B kinase subunit alpha (Homo sapiens) (UniProt O15111); conditions: at 0.1 µM
T2 sequence (whole entry): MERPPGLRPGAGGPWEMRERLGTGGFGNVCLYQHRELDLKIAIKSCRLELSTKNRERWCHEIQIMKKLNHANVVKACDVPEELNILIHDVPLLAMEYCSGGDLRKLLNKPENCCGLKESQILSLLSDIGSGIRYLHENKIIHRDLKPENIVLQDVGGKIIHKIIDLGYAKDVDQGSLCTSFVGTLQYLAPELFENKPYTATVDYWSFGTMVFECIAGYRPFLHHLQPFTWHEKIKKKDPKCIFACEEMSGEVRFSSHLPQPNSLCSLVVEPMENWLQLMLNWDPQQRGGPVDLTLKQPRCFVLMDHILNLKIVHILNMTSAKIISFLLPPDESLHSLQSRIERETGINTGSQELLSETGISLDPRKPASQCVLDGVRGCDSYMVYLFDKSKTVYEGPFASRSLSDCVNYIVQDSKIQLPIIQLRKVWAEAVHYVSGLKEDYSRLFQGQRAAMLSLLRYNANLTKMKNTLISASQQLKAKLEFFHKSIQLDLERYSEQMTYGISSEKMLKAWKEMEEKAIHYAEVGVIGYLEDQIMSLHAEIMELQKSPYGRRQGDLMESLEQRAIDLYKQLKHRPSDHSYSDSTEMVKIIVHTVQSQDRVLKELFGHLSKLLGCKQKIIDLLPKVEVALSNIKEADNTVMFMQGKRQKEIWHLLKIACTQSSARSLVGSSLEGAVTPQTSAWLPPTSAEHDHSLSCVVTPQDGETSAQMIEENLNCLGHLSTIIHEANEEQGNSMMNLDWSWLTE

[7] = molecular target: T2, Inhibitor of nuclear factor kappa-B kinase subunit alpha (Homo sapiens); conditions: at 1 µM
[8] = molecular target: T3, Inhibitor of nuclear factor kappa-B kinase subunit beta (Homo sapiens) (UniProt O14920); conditions: at 0.1 µM
T3 sequence (whole entry): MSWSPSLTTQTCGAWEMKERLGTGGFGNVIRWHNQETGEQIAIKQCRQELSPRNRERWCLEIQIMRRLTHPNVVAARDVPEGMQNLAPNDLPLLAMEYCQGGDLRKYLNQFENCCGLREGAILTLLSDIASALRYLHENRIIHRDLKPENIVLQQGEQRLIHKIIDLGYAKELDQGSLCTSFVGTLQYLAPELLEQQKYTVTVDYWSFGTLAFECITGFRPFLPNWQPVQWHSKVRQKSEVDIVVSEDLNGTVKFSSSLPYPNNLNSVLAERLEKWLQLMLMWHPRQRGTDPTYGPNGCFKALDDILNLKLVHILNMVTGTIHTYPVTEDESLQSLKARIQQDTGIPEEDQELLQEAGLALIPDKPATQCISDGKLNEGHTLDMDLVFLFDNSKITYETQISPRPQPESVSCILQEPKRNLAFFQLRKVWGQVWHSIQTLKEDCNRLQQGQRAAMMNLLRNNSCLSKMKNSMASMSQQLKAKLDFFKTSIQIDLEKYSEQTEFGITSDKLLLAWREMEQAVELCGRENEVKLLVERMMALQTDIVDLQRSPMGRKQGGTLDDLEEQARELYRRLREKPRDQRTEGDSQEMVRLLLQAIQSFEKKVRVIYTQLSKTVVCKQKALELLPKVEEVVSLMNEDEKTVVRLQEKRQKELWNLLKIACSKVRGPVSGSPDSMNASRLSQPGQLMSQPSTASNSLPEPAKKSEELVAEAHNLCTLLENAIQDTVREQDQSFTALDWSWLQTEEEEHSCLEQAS

[9] = molecular target: T3, Inhibitor of nuclear factor kappa-B kinase subunit beta (Homo sapiens); conditions: at 1 µM
[10] = molecular target: T4, Inhibitor of nuclear factor kappa-B kinase subunit epsilon (Homo sapiens) (UniProt Q14164); conditions: at 0.1 µM
T4 sequence (whole entry): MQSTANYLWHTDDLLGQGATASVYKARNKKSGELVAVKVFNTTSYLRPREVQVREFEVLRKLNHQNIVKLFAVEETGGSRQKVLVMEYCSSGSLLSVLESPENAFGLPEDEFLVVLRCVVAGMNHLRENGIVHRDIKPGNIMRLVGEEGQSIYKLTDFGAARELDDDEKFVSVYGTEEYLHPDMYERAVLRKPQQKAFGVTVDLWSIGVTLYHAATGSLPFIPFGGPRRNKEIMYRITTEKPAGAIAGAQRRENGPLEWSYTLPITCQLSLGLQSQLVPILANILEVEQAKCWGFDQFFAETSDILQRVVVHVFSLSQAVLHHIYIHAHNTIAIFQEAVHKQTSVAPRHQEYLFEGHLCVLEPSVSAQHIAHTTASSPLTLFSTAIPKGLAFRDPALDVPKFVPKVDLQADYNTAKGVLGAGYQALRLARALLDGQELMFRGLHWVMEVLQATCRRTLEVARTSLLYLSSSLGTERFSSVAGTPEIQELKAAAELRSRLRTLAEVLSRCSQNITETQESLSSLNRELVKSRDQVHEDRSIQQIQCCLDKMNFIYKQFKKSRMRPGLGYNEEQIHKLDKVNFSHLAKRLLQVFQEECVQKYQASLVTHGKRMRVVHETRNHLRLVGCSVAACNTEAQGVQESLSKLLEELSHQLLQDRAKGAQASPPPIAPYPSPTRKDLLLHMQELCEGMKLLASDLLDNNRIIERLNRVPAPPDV

[11] = molecular target: T4, Inhibitor of nuclear factor kappa-B kinase subunit epsilon (Homo sapiens); conditions: at 1 µM
[12] = molecular target: T5, Serine/threonine-protein kinase Nek1 (Homo sapiens) (UniProt Q96PY6); conditions: at 0.1 µM
T5 sequence (whole entry): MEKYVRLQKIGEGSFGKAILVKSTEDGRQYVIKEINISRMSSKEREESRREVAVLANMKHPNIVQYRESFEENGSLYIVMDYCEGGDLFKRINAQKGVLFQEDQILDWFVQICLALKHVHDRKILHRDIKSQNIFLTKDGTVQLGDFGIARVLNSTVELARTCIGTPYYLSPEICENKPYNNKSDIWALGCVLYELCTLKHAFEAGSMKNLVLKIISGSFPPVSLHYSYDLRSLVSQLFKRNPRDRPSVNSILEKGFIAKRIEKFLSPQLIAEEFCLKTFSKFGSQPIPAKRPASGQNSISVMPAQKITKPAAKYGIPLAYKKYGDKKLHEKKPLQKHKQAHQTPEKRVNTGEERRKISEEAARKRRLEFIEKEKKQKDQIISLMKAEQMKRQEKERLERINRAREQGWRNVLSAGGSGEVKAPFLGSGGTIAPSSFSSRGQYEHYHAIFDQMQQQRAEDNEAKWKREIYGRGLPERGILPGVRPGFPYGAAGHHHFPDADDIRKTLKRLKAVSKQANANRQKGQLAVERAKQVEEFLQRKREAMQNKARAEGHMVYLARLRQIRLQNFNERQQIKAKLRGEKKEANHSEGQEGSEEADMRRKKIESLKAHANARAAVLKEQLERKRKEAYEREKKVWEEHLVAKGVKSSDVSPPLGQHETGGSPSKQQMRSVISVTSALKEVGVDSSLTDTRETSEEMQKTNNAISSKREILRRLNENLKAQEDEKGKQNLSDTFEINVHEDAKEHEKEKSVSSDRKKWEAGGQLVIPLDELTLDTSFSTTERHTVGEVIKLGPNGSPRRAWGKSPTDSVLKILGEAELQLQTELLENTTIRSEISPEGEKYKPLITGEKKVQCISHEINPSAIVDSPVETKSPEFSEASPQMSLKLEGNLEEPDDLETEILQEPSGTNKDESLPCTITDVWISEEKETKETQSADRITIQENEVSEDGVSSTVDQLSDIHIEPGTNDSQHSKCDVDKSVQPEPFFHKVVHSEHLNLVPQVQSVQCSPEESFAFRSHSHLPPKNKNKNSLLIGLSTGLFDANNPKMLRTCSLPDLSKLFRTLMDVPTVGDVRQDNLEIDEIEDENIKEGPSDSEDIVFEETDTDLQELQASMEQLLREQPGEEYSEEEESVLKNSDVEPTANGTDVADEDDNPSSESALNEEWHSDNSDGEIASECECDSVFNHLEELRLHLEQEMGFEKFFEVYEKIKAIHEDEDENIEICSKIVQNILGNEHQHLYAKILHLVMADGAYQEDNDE

[13] = molecular target: T5, Serine/threonine-protein kinase Nek1 (Homo sapiens); conditions: at 1 µM
[14] = molecular target: T6, Serine/threonine-protein kinase Nek2 (Homo sapiens) (UniProt P51955); conditions: at 0.1 µM
T6 sequence (whole entry): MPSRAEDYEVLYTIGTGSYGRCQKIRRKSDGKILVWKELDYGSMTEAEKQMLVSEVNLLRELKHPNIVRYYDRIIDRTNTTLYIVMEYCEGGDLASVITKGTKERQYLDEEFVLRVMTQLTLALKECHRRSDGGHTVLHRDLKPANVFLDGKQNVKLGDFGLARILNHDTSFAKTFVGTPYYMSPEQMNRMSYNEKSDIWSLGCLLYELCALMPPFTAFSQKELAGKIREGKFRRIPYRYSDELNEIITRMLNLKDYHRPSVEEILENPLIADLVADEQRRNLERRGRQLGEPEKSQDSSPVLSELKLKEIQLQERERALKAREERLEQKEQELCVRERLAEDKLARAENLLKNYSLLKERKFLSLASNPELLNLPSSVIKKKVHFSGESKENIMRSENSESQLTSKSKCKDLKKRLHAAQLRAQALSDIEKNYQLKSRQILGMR

[15] = molecular target: T6, Serine/threonine-protein kinase Nek2 (Homo sapiens); conditions: at 1 µM
[16] = molecular target: Serine/threonine-protein kinase Nek6 (Homo sapiens) (UniProt Q9HC98); conditions: at 0.1 µM
Serine/threonine-protein kinase Nek6 (Homo sapiens), sequence (Q9HC98 whole entry): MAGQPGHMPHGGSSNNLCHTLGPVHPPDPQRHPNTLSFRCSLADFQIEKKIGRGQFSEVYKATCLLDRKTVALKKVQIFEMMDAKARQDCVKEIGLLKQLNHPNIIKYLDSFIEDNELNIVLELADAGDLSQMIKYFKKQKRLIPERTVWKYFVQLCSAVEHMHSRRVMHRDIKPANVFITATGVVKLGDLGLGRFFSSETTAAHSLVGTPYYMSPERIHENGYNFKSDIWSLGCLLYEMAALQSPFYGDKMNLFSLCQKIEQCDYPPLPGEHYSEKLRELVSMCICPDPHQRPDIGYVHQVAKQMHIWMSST

[17] = molecular target: Serine/threonine-protein kinase Nek6 (Homo sapiens) (UniProt Q9HC98); conditions: at 1 µM
[18] = molecular target: Serine/threonine-protein kinase Nek7 (Homo sapiens) (UniProt Q8TDX7); conditions: at 0.1 µM
Serine/threonine-protein kinase Nek7 (Homo sapiens), sequence (Q8TDX7 whole entry, looked up): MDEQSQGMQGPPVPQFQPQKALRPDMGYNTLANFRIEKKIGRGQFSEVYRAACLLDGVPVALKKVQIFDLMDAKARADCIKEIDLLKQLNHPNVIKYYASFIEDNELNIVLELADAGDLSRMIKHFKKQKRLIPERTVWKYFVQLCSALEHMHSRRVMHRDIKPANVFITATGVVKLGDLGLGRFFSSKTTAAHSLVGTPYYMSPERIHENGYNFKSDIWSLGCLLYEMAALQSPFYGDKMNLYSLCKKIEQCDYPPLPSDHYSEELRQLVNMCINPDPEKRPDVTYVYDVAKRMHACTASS

[19] = molecular target: Serine/threonine-protein kinase Nek7 (Homo sapiens) (UniProt Q8TDX7); conditions: at 1 µM
[20] = molecular target: T7, Serine/threonine-protein kinase Nek9 (Homo sapiens) (UniProt Q8TD19); conditions: at 0.1 µM;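 also: reported value is the mean percent inhibition of NEK9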
T7 sequence (whole entry): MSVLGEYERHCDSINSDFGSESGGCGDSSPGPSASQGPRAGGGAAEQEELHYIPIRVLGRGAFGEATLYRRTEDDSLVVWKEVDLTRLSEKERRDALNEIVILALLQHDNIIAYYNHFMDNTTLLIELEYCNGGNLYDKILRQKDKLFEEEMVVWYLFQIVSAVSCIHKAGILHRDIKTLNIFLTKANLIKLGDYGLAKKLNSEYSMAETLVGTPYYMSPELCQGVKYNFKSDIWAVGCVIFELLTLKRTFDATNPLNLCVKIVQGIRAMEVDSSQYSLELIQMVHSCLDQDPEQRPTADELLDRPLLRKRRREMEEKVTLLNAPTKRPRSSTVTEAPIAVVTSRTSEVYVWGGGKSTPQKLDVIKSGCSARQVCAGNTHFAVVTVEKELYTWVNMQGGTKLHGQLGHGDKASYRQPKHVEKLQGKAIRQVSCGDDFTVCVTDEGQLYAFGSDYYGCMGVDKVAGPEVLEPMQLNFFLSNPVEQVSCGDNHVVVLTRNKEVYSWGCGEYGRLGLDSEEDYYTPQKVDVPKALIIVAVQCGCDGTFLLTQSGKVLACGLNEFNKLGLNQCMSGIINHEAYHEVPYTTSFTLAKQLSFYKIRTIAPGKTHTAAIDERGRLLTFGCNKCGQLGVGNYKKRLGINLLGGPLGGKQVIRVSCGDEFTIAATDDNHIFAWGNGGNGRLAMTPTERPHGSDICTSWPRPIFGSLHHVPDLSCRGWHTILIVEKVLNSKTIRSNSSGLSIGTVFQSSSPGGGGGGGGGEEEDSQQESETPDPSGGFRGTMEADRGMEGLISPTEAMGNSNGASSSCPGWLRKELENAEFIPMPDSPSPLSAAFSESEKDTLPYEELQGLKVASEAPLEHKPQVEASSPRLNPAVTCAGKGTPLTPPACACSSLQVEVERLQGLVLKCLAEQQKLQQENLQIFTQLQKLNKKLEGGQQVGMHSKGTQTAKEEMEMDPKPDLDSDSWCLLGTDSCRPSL

Sphingosine kinase 1 (Homo sapiens), sequence (Q9NYA1 whole entry): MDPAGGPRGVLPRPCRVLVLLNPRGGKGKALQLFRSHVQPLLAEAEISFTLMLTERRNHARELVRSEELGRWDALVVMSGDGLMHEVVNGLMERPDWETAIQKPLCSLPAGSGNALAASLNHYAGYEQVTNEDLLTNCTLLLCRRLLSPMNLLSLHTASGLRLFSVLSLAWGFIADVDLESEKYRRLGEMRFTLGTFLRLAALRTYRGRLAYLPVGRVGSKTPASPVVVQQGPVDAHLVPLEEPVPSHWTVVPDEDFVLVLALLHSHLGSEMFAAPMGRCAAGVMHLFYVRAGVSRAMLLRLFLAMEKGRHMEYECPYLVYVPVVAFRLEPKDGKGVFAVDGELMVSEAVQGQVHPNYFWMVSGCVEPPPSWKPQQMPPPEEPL

In the case of `CS(=O)(=O)Nc1ccc(N/C=C2\C(=O)Nc3ccccc32)cc1`, the inhibition [1] was 0.22%, the inhibition [2] was -1.15% and the inhibition [3] was 0.65%. It also gave an inhibition [4] of 2.93%, an inhibition [5] of 0.34% and an inhibition [6] of -1.19%. For the same molecule, the inhibition [7] was 13.7%, the inhibition [8] was -4.89% and the inhibition [9] was -1.38%. It also gave an inhibition [10] of -4.27%, an inhibition [11] of 7.71% and an inhibition [12] of -1.43%. The inhibition [13] was -2.34%, the inhibition [14] was -2.87% and the inhibition [15] was -3.33%. The inhibition [16] was -1.58%, the inhibition [17] was -2.98% and the inhibition [18] was -4.38%. It also gave an inhibition [19] of -3.48% and an inhibition [20] of -0.57%.
